FAS-TE inh – FAS thioesterase (human) inhibition. recombinant FAS-TE, OMFH fluorogenic substrate, fluorescence endpoint. 360,000 tested, 0.67% active. inhibition, % at 15 µM;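 active = compounds whose normalised, plate-corrected inhibition of enzyme fluorescence in the single-dose primary screen is 50% or more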
GRIN3A LBD mod – NR3A (human) ligand-binding domain modulation. NR3A LBD differential scanning fluorimetry, Tm shift; 0% = protein alone, 100% = glycine-bound protein. Tm shift relative to glycine control, % at 25 µM. 340,000 tested, 2.5% active. AID 1259313;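 active = melting temperature shift of at least 10% of the positive control shift, at one fixed dose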
Myeloid diff 2 – myeloid differentiation induction | ER-HoxA9 myeloid progenitors, lysozyme-GFP differentiation, flow cytometry | AID 624256 | 360,000 tested, 1% active | calls only at 10 µM;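 active = normalized GFP-positive differentiation at or above the plate's own cutoff, the solvent-only control mean plus 3 SD; inconclusive = no clear call, values can overlap the other calls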;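 note: cells exposed to compound for four days before flow analysis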
MPTP block – permeability transition pore inhibition. inhibition, % at 10 µM. 360,000 tested, 1.4% active. isolated mouse mitochondria, Ca2+ swelling absorbance, 30 min;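 active = inhibition of 50% or more, scaled per plate between neutral and stimulator controls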
rCAG RNA binder – molecules binding r(CAG) RNA repeats; r(CAG) RNA repeat, TO-PRO-1 dye displacement fluorescence; inhibition, % at 3 µM; 370,000 tested, 1.3% active;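 active = inhibition above the plate cutoff, the mean of all test compounds on that plate plus 3 SD, cut at about 35% in these data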;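 note: higher means more dye released from RNA so lower well fluorescence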
Rh123 counter – mitochondrial membrane potential, counter-screen; shares compounds with MPTP block; AID 624504; isolated mitochondria, Rhodamine 123 fluorescence; 5,000 tested, 78% active; inhibition, % at 10 µM; in the data active = inhibition above about 22%
MPTP abs DR – MPTP inhibition, dose response swelling confirmation; shares compounds with MPTP block; isolated mitochondria swelling, absorbance; IC50, µM; 780 tested, 58% active; in the data active = IC50 below about 20 µM
MPTP cs DR – counter-screen for mitochondrial permeability transition pore inhibitors, dose response | shares compounds with MPTP block | isolated mitochondria counterscreen, fluorescence read-out | IC50, µM | 780 tested, 49% active | AID 651564; in the data active = IC50 below about 80 µM
Numbers stand for hits; . = inactive; ? = inconclusive; / = not tested or not shown; + = active, no number. Compounds with a hit are over-represented: about 5.7% of the library has one in this group of screens.

SMILES	FAS-TE inh	GRIN3A LBD mod	Myeloid diff 2	MPTP block	rCAG RNA binder	Rh123 counter	others
O=C(Nc1ccc(Cl)c(C(F)(F)F)c1)c1ccco1	.	.	.	80.6	.	73.5
COCC(=O)Oc1c(Sc2ccccc2[N+](=O)[O-])c(C)nn1C(C)(C)C	.	.	.	60	.	62
O=C(Cn1ncc2c([nH]c3ccccc32)c1=O)N1CCCCC1	.	.	.	.	.	/
CCCc1nc2ccc(NC(=O)c3cccs3)cc2c(=O)n1Cc1ccc(Cl)cc1	.	.	.	.	.	/
COc1ccc(CCNCC(O)COc2cccc(Br)c2)cc1OC (stereo not drawn)	.	.	.	.	.	/
CCOC(=O)CC[C@H]1CC[C@]2(CCCN(S(=O)(=O)C3CCCCC3)C2)O1	/	/	/	/	.	/
Cc1cccc(Nc2nc(NCc3ccco3)c3ccccc3n2)c1	.	.	.	91	.	90
CC(C)n1cc(CN2CCC(C(=O)Nc3ccc(Oc4ccccc4F)cc3)CC2)cn1	.	.	.	83	.	.	MPTP abs DR=4.6;MPTP cs DR=26
CCOC(=O)C1CCCN(S(=O)(=O)c2ccc(S(=O)(=O)N3CCCC3)cc2)C1 (stereo not drawn)	.	.	.	62	.	74
CCO/N=C/C1=C(O)C(C(=O)OC)C(C)(C)CC1=O (stereo not drawn)	.	.	.	.	.	/
CCCCNC(=O)C1(C)CCN1C(=O)c1cc(C)n(C(C)(C)C)n1 (stereo not drawn)	.	/	.	.	.	/
O=C(Cc1ccc([N+](=O)[O-])cc1)Nc1ccc(Cl)cc1	.	.	.	68	.	76
CCN(C(=S)Nc1ccc(Oc2ccccc2)cc1)c1ccccc1	.	.	.	91	.	97
CCOc1ccccc1OCCCCCc1c(C)n[nH]c1C	.	.	+	81	.	47
CC(=O)Nc1ccc(NC(=O)C(Sc2ccccc2)c2ccccc2)cc1 (stereo not drawn)	.	.	.	.	.	/
CN(CCCOC(=O)c1cc2ccccc2o1)C1CN(Cc2cn(Cc3ccc([N+](=O)[O-])cc3)nn2)S(=O)(=O)C1 (stereo not drawn)	/	/	/	/	.	/
CC(/C=C/c1ccc(N(C)C)cc1)=N\N=C1\NC(=O)CC(C(=O)Nc2ccccc2)S1 (stereo not drawn)	.	.	.	.	.	/
COC(=O)[C@@]12C[C@@H](CC(=O)N3CCN(C(=O)C4CC4)CC3)C(=O)N(Cc3ccccc3)C1=CCC(C)(C)C2	/	/	.	.	.	/
CCOC1=C2[C@@H](CN(S(=O)(=O)c3ccc(C)cc3)[C@H]2c2cccs2)[C@H]2C(=O)N(c3ccccc3)C(=O)[C@H]2C1	.	/	.	.	.	/
CN(CCOC(=O)CCCc1ccccc1)C1CN(Cc2cn(Cc3ccccc3F)nn2)S(=O)(=O)C1 (stereo not drawn)	/	/	/	/	.	/
CN(C)C(/C=C/Nc1ccc(C#N)cc1)=C(C#N)C#N	.	/	.	.	.	/
O=C(N/N=C/c1cc([N+](=O)[O-])ccc1O)C12CC3CC(CC(C3)C1)C2	.	.	.	78	.	54
COc1ccc(-[n+]2c(C)cc(/C=C3\Sc4ccccc4N3C)cc2C)cc1	.	.	/	94.6	.	96.7
CCOC(=O)c1sc(NC(=O)c2cc(-c3ccccc3)nc3ccccc23)c(C#N)c1C	.	24	.	107	.	78
Cc1cc(N/N=C/c2ccccc2)nc(NCc2ccccc2)n1	.	.	.	.	.	/
SMILES	FAS-TE inh	GRIN3A LBD mod	Myeloid diff 2	MPTP block	rCAG RNA binder	Rh123 counter	others
N#Cc1c(C(F)(F)F)cc(-c2cccs2)nc1SCC(=O)O	.	.	.	.	.	/
Cc1cc2nc(CCN(C(=S)NCC(C)C)C3CCCC3)[nH]c2cc1C	.	.	.	85	.	84
CCOP(=O)(OCC)C(NC(=O)Nc1ccc(C)c(Cl)c1)c1ccccc1 (stereo not drawn)	.	24	.	84	.	84
Clc1ccc2c(N/N=C/c3ccccc3Br)ccnc2c1	.	.	?	57	.	99
Cc1cc(C)cc(OC(C)C(=O)NCCCn2ccnc2)c1 (stereo not drawn)	.	.	.	.	.	/
CN1CCN(S(=O)(=O)c2ccc(NC(=S)NC(=O)c3ccc(Cl)cc3)cc2)CC1	.	.	.	.	.	/
CCCCCCCCCc1nc2sc3c(c2c(=O)n1NC(=O)c1ccc([N+](=O)[O-])cc1)CC(C)(C)OC3	.	24	.	98	.	64
CCOc1ccc(CN2CCC(Cc3ccccc3)CC2)cc1	.	.	.	.	.	/
CC(=O)Nc1ccc(S(=O)(=O)NCC2CCN(C(=O)C(=O)c3cccs3)CC2)cc1	/	/	/	/	.	/
O=C(COc1ccc2c(-c3ccccc3)cc(=O)oc2c1)N1C[C@H]2C[C@@H](C1)c1cccc(=O)n1C2	.	/	.	.	.	/
CCCC(=O)N1CCN(c2ccc(NC(=S)NC(=O)c3cccc(C)c3)cc2)CC1	.	.	.	77	.	56
Cc1cccc(OC(=O)NCCOC(=O)N(O)c2ccc(Cl)cc2)c1	.	.	.	91	.	81
CC1=C[C@@H](C)[C@@H](c2ccc(C(F)(F)F)cc2)OC1=O	.	.	.	.	.	/
N=c1n(CCO)c2ccccc2n1Cc1ccc(Cl)cc1	.	.	.	89	.	.	MPTP abs DR=13;MPTP cs DR=48
Cc1ccc(NP(=O)(c2ccc(N(C)C)cc2NC(=O)c2cccs2)N2CCOCC2)cc1 (stereo not drawn)	.	.	.	.	.	/
Cc1onc(-c2c(Cl)cccc2Cl)c1NC(=O)NNc1c(Cl)cncc1Cl	.	.	.	.	.	/
CCOc1ccc(Cc2c(Cl)nc(SC)nc2N(C)C)cc1	.	.	.	.	.	/
O=C(NCc1nc(-c2ccc(C(F)(F)F)cc2)no1)Nc1cc(Cl)cc(Cl)c1	.	33	.	84	.	70
CC(C)(C)c1ccc(OCCNC(=S)Nc2ccccc2)cc1	.	.	.	92	.	89
Cc1cc(/C=C2/SC(=S)N(c3ccc([N+](=O)[O-])cc3)C2=O)c(C)n1-c1cccnc1	.	.	.	95	.	95
COC(=O)[C@]12C[C@H](CC(=O)NCCCCc3ccccc3)C(=O)N(CCC3=CCCCC3)C1=C[C@H](C(C)(C)C)O[C@@H]2C	/	/	/	/	.	/
CCOC(=O)N1CCN(C(=O)Cn2nc(C)n3nc(-c4ccccc4)cc3c2=O)CC1	.	.	.	.	.	/
Cc1ccc(CC(=O)Nc2ccncc2)cc1	.	.	.	84	.	36
O=[N+]([O-])c1ccc(COc2ccccc2CO)cc1	/	/	/	/	.	/
CC(O)CNCc1ccccc1C(F)(F)F (stereo not drawn)	.	.	.	.	.	/
Cc1cc2oc3ccc(NCCCn4ccnc4)cc3c(=O)c2cc1C	.	.	.	57.5	.	.
CC(C)COc1ccc(C(=O)OC2CC(C)(C)OCC2CN(C)C)cc1 (stereo not drawn)	.	.	.	68	.	.	MPTP abs DR=12;MPTP cs DR=.
O=C(Cc1ccc(Cl)cc1)Nc1ccncc1	.	.	.	58	.	.	MPTP abs DR=.;MPTP cs DR=41
COc1ccc(N2CCN(C(=O)Cc3ccc(Cl)cc3)CC2)cc1	.	.	.	.	.	/

Screening data (PubChem)
